Consider 42 sequences from PMC7819943, “Rice protein-binding microarrays: a tool to detect cis-acting elements near promoter regions in rice”.

The full ranking holds about 35,000 sequences; the median of “fluorescence intensity (a.u.)” is about 10,000, and the highest 2% start at about 52,000. For the sample, the highest values were picked, then their nearest neighbours and some sequences at random.

This assay has as its target T1, OsWOX13 (Oryza sativa, UniProt Q5QMM3 1-267).
T1 sequence: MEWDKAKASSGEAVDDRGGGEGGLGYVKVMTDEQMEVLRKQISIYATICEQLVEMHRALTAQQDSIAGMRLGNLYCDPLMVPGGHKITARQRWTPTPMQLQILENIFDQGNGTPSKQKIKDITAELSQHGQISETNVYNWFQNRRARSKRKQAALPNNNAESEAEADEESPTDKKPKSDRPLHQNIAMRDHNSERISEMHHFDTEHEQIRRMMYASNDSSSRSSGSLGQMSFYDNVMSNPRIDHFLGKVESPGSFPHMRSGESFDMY
Kind of assay: protein-binding microarray (RPBM); PBS, 2% BSA, 51.3 ng/ul salmon testes DNA, 50 uM zinc acetate, 200 nM TF, 25 C, 1 h; high values mean tight binding. To be noted: protein: recombinant; tags: N-terminal polyhistidine and DsRed monomer fusion (pET32a); label: CyDye5-dUTP incorporated in the synthesized complementary strand; 3' TTTTT single-stranded linker to array surface; dsDNA, one strand shown. In a few lines: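 Polyhistidine-tagged DsRed fusions of transcription factors, joined at the N-terminus, were expressed in E. coli BL21-CodonPlus and isolated on Ni–NTA. They were incubated at 200 nM for 1 h at 25 °C on a custom Agilent array, double-stranded and BSA-blocked, in PBS with 2% BSA, salmon testes DNA and 50 µM zinc acetate. The binding signal is per-feature fluorescence intensity (arbitrary units) read on an Axon 4000B scanner after washing.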
Turning to “GCAAATGGATTGTACAACTATGGAAGGGGCAGGTTCGAGGCGGAGTCACCTAGTGCAG”, the binding signal was 5170 fluorescence intensity (a.u.).
Next, “ATATGATAGAAAAGTTGTGTATGTATGAAATGTTTGATGTCGGAGTCACCTAGTGCAG”: 9060 fluorescence intensity (a.u.); “CTTTATTGATTGAGAGGAACTATCTACCTCTGTAATGACACGGAGTCACCTAGTGCAG”: 39200 fluorescence intensity (a.u.).
Next, “GATTAGGTTAATTGAGATCTGCCTTGCTCTGCTCTGCTCGCGGAGTCACCTAGTGCAG”: 21500 fluorescence intensity (a.u.); “AATACTTATTAATAATTAACATGTGTTAATTCATTGCTTCCGGAGTCACCTAGTGCAG”: 13400 fluorescence intensity (a.u.); “TTGACATAATATAATCATGTGATATCTTATTGTAAAGATTCGGAGTCACCTAGTGCAG”: 10400 fluorescence intensity (a.u.).
To “GCGTAATAGTAATAATTGATTAATGGTGACACGAGAAGGACGGAGTCACCTAGTGCAG” belongs 46600 fluorescence intensity (a.u.); to “ATGTTCCTGATTACCCGGTTAGTAAAATTTGAATCGTACTCGGAGTCACCTAGTGCAG”, 10600 fluorescence intensity (a.u.).
With “TTACGATGATATATAATTGGACGGAAGCAGCGATCATGCTCGGAGTCACCTAGTGCAG”, the binding signal is 14100 fluorescence intensity (a.u.).
Consider “AAAGTTAATCAAATTGACTAATTAGTGCTAGATATGTCCTCGGAGTCACCTAGTGCAG”, for which the binding signal was 60600 fluorescence intensity (a.u.).
On to “TCACATTCTTGCATGATTGAACACTCCCTTTCATCCCTCACGGAGTCACCTAGTGCAG”, for which the binding signal is 18900 fluorescence intensity (a.u.).
With “TTGAATGACTACGAATTTGTTTAAATATTTGCATTCCATCCGGAGTCACCTAGTGCAG”, the binding signal is 7180 fluorescence intensity (a.u.).
To “AAAATTAAATGCGATCAATCAGAGCCGTCCATATCTCTGCCGGAGTCACCTAGTGCAG” belongs 33400 fluorescence intensity (a.u.); to “TTAAAATTTATATGTTAAATTATAGTGGTTTAAAATTTCACGGAGTCACCTAGTGCAG”, 8530 fluorescence intensity (a.u.); to “CAGAATGATTGTGCTTAATTGTAAAATTGATTTTAGGATTCGGAGTCACCTAGTGCAG”, 61100 fluorescence intensity (a.u.).
Next, “GTGATGATGAATTAATTGCTGAATGGCGAATGCAGTGCAGCGGAGTCACCTAGTGCAG”: 58900 fluorescence intensity (a.u.).
To “TTCATAATTAGCACATGTTTACTGTGGTATCACATGGACTCGGAGTCACCTAGTGCAG” belongs 25200 fluorescence intensity (a.u.).
As for “TCATTAACACATAATTAATTAAGTACTCCCTCCGTATTTTCGGAGTCACCTAGTGCAG”, the binding signal is 20200 fluorescence intensity (a.u.).
Next, “GCGAAATTAATCTTTTGGTTGTTTCTACCTTTGCTCTGATCGGAGTCACCTAGTGCAG”: 5540 fluorescence intensity (a.u.); “ACTTCTATAATATATGTAAATTACCTTTTGGCTTTGCTGACGGAGTCACCTAGTGCAG”: 4500 fluorescence intensity (a.u.).
To “TAGCCAATCTAATAGCTCATTCATATAATAATTACATACTCGGAGTCACCTAGTGCAG” belongs 4410 fluorescence intensity (a.u.).
Next, “TTCAATTGATTATGAACTGCTTGTACTCTAATCAATGGTACGGAGTCACCTAGTGCAG”: 55800 fluorescence intensity (a.u.); “GGTGTCTTGATTGATATGATTTAAATTATTCTTGGTCTTGCGGAGTCACCTAGTGCAG”: 58500 fluorescence intensity (a.u.); “GAAAATGACCAAATTATGAAAACATCCAGGCAATGGATCTCGGAGTCACCTAGTGCAG”: 3240 fluorescence intensity (a.u.).
Turning to “ATGAAGAAACTGTTGGTGATTTGACAAGTAGGCTTGGTTCCGGAGTCACCTAGTGCAG”, the binding signal was 6530 fluorescence intensity (a.u.).
To “TAGATGATTGCACTAGATTTTGCTTTGTGTACTTATTGAACGGAGTCACCTAGTGCAG” belongs 32900 fluorescence intensity (a.u.); to “TCTGCTTAAAAGGATGATTAAATTTTAGATTAAAGTGGCGCGGAGTCACCTAGTGCAG”, 10200 fluorescence intensity (a.u.).
To “AGTTTCATTAAATTTAATATTAAACATATTTTGATAATATCGGAGTCACCTAGTGCAG” belongs 5680 fluorescence intensity (a.u.); to “TATGAATGACATATAAACAGATAATCGTGTTCACCGAATGCGGAGTCACCTAGTGCAG”, 20900 fluorescence intensity (a.u.); to “GTCATAAATTGATCCATACATATCATAGTAAAGCGTGGGTCGGAGTCACCTAGTGCAG”, 33400 fluorescence intensity (a.u.).
In the case of “TAAGGCAGAAAACCAAGGCCTTGACATTTCTTTTAGGACACGGAGTCACCTAGTGCAG”, the binding signal is 65000 fluorescence intensity (a.u.).
To “CCATCACATCCGTTGGCCTAATTGATTTGTGAAGCATCAACGGAGTCACCTAGTGCAG” belongs 4240 fluorescence intensity (a.u.); to “TTAAATTATATTTATATCAAATTATACTTTGATCAATACTCGGAGTCACCTAGTGCAG”, 39900 fluorescence intensity (a.u.); to “ACGGATTAATTAGGCTTAATAAATTTGCCTCGCGGTTTCTCGGAGTCACCTAGTGCAG”, 39200 fluorescence intensity (a.u.).
To “CACACTATTAATCATTTTGATTTTGGTATACTGCACTTTTCGGAGTCACCTAGTGCAG” belongs 6110 fluorescence intensity (a.u.); to “TCTAAACTGATAATTGCAAATTGTAATTGATAGCATTGAGCGGAGTCACCTAGTGCAG”, 63700 fluorescence intensity (a.u.).
In the case of “GTTAACTGAATATTATATCGAAGAAAACTTGCATTTCAGACGGAGTCACCTAGTGCAG”, the binding signal is 7980 fluorescence intensity (a.u.).
To “CTGATGATTAGATTTATCATGCTTCCGCGCTTCAAAAGGGCGGAGTCACCTAGTGCAG” belongs 53400 fluorescence intensity (a.u.); to “TAAAATTAAGCTCCAAATAAACTATATAAAATTATGTATTCGGAGTCACCTAGTGCAG”, 4090 fluorescence intensity (a.u.).
To “GAATTGATGGAATTTAGGCCGCCAGCAAGCAAAGACCGAGCGGAGTCACCTAGTGCAG” belongs 13300 fluorescence intensity (a.u.).
Next, “GTGCTTTAATCAGTAATTTTGCAATTGCTTTTGAATTTCACGGAGTCACCTAGTGCAG”: 5640 fluorescence intensity (a.u.); “GATAATTTGAACCATAGATTTATCATTCAAAGGCTATAAACGGAGTCACCTAGTGCAG”: 9720 fluorescence intensity (a.u.).
